# Measured values reported in PubChem BioAssay (NCI).
# Compounds without any hit were thinned out: in the full panel of roughly 79,000, 15% have a hit. Values without a mark were called inactive. Activity calls are given as the source filed them. No stated cut-off is given here; in the data, active means growth inhibition above about 70%; inactive means the rest.
# What was measured:
# [1] = NCI Yeast Anticancer Drug Screen. Data for the rad52 strain (AID 147);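 further: 0% = growth of vehicle-treated control cultures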; conditions: S. cerevisiae rad52 mutant growth inhibition, stronger effect = higher value
# Procedure, shortened: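 Inhibition of yeast growth, referenced to vehicle controls, was the measured output for a strain with defective DNA damage repair.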
# [2] = NCI Yeast Anticancer Drug Screen. Data for the wt1 strain (AID 149);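 further: 0% = growth of vehicle-treated wt1 cultures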; conditions: S. cerevisiae wt1 strain (SPY 50644) growth inhibition, stronger effect = higher value
# Procedure, shortened: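 Readout: yeast growth inhibition, normalised to vehicle controls, in the wt1 strain exposed to test compounds.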
# [3] = NCI Yeast Anticancer Drug Screen. Data for the rad50EPP+ strain (AID 151);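 further: 0% = growth of vehicle-treated control cultures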; conditions: S. cerevisiae rad50 mutant strain, stronger effect = higher value
# Procedure, shortened: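 Genetically defined yeast (rad50EPP+, DNA damage repair alteration) is grown with compound, and inhibition of growth is expressed relative to vehicle-treated controls.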
# [4] = NCI Yeast Anticancer Drug Screen. Data for the mgt1 strain (AID 153); conditions: S. cerevisiae mgt1 mutant growth inhibition, stronger effect = higher value
# Procedure, shortened: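 In the mgt1 strain, test compounds were added and growth inhibition was determined relative to vehicle-treated controls.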
# [5] = NCI Yeast Anticancer Drug Screen. Data for the rad50 strain (AID 155);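 further: 0% = growth of vehicle-only cultures of the same strain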; conditions: S. cerevisiae rad50 strain growth inhibition, stronger effect = higher value
# Procedure, shortened: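 Compounds were tested on a yeast strain with an engineered DNA damage repair alteration; the reported value is growth inhibition normalised to vehicle treatment.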
# [6] = NCI Yeast Anticancer Drug Screen. Data for the mec2-1 strain (AID 157); conditions: S. cerevisiae mec2-1 strain, stronger effect = higher value
# Procedure, shortened: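 Each compound was tested on mec2-1 yeast, a strain altered in DNA damage repair or cell cycle control. Growth inhibition is reported relative to vehicle.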
# [7] = NCI Yeast Anticancer Drug Screen. Data for the rad14 strain (AID 159);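 further: 0% = growth of vehicle-treated control cultures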; conditions: S. cerevisiae rad14 strain growth inhibition, stronger effect = higher value
# Procedure, shortened: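 Compound-treated yeast with a defined DNA-repair lesion; growth inhibition normalised to vehicle-treated cultures.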
# [8] = NCI Yeast Anticancer Drug Screen. Data for the sgs1 mgt1 strain (AID 161);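 further: 0% = growth of cultures given vehicle only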; conditions: S. cerevisiae sgs1 mgt1 strain, stronger effect = higher value
# Procedure, shortened: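 Test agents were incubated with a DNA-repair-mutant yeast strain. Growth was then read and compared against vehicle-treated controls.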
# [9] = NCI Yeast Anticancer Drug Screen. Data for the CLN2oe strain (AID 163);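 further: 0% = growth of vehicle-only control cultures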; conditions: S. cerevisiae CLN2oe strain, stronger effect = higher value
# Procedure, shortened: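 First, the altered yeast strain was treated with each compound; second, its growth was measured; finally, inhibition was derived by comparison with vehicle controls.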
# [10] = NCI Yeast Anticancer Drug Screen. Data for the cln2 rad14 strain (AID 165);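 further: 0% = growth equal to vehicle treated cultures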; conditions: S. cerevisiae cln2 rad14 strain, stronger effect = higher value
# Procedure, shortened: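 Test compounds were added to cln2 rad14 yeast cultures; inhibition of growth was then determined by comparison with vehicle treatment.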
# [11] = NCI Yeast Anticancer Drug Screen. Data for the bub3 strain (AID 167); conditions: S. cerevisiae bub3 mutant strain, stronger effect = higher value
# Procedure, shortened: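 Growth of a checkpoint-deficient yeast mutant is measured after compound exposure. Values represent inhibition relative to vehicle.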
# [12] = NCI Yeast Anticancer Drug Screen. Data for the wt2 strain (AID 169);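 further: 0% = growth of vehicle-treated yeast cultures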; conditions: S. cerevisiae wt2 strain growth inhibition, stronger effect = higher value
# Procedure, shortened: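 The panel's yeast strains carry defined changes in DNA repair or cell cycle genes. Each strain is grown with compound, and growth loss is scored relative to vehicle.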
# [13] = NCI Yeast Anticancer Drug Screen. Data for the mlh1 strain (AID 171);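 further: 0% = growth of vehicle-treated control cultures of the same strain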; conditions: S. cerevisiae mlh1 strain growth inhibition, stronger effect = higher value
# Procedure, shortened: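 Inhibition values reflect reduced yeast growth in the presence of compound, referenced to vehicle controls, using a strain chosen for its alteration in DNA repair or cell cycle control.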
# [14] = NCI Yeast Anticancer Drug Screen. Data for the sgs1 strain (AID 173);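 further: 0% = growth of vehicle-only control cultures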; conditions: S. cerevisiae sgs1 mutant, stronger effect = higher value
# Procedure, shortened: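 Vehicle-treated cultures served as reference for growth inhibition of a yeast strain altered in DNA damage repair or cell cycle control after compound exposure.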
# [15] = NCI Yeast Anticancer Drug Screen. Data for the mlh1 rad18 strain (AID 175); conditions: S. cerevisiae mlh1 rad18 strain growth inhibition, stronger effect = higher value
# Procedure, shortened: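 Inhibition values reflect reduced growth of mutant yeast versus vehicle-treated controls following compound exposure; the mutations affect DNA damage repair.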
# [16] = NCI Yeast Anticancer Drug Screen. Data for the rad18 strain (AID 177); conditions: S. cerevisiae rad18 mutant growth inhibition, stronger effect = higher value
# Procedure, shortened: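 Steps: expose repair-mutant yeast to compound; measure growth; express as inhibition relative to vehicle control.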
# [17] = at 5.0 µM (retest, dose inferred, filed as 0.5)
# [18] = at 50.0 µM (retest, dose inferred, filed as 5.0)
compound,measurement,setting,value
CC1(C)CC(=O)C(C=NC(=S)C(N)=S)=C(O)C1,growth inhibition,[1]; at 1.2 µM,-47%
same,growth inhibition,[1]; at 3.7 µM,-57%
same,growth inhibition,[1]; at 11.0 µM,-63%
same,growth inhibition,[1]; at 33.0 µM,-49%
same,growth inhibition,[1]; at 100.0 µM,69%
same,growth inhibition,[2]; at 1.2 µM,-30%
same,growth inhibition,[2]; at 3.7 µM,-39%
same,growth inhibition,[2]; at 11.0 µM,-37%
same,growth inhibition,[2]; at 33.0 µM,-16%
same,growth inhibition,[2]; at 100.0 µM,21%
same,growth inhibition,[3]; at 1.2 µM,-43%
same,growth inhibition,[3]; at 3.7 µM,-49%
same,growth inhibition,[3]; at 11.0 µM,-46%
same,growth inhibition,[3]; at 33.0 µM,-51%
same,growth inhibition,[3]; at 100.0 µM,-25%
same,growth inhibition,[4]; at 1.2 µM,-13%
same,growth inhibition,[4]; at 3.7 µM,0%
same,growth inhibition,[4]; at 11.0 µM,3%
same,growth inhibition,[4]; at 33.0 µM,21%
same,growth inhibition,[4]; at 100.0 µM,84% (active)
same,growth inhibition,[5]; at 1.2 µM,-15%
same,growth inhibition,[5]; at 3.7 µM,-14%
same,growth inhibition,[5]; [17],-26%
same,growth inhibition,[5]; at 11.0 µM,-13%
same,growth inhibition,[5]; at 33.0 µM,6%
same,growth inhibition,[5]; [18],14%
same,growth inhibition,[5]; at 50.0 µM,15.5%
same,growth inhibition,[5]; at 100.0 µM,69%
same,growth inhibition,[6]; at 1.2 µM,-40%
same,growth inhibition,[6]; at 3.7 µM,-34%
same,growth inhibition,[6]; [17],-6%
same,growth inhibition,[6]; at 11.0 µM,-41%
same,growth inhibition,[6]; at 33.0 µM,-19%
same,growth inhibition,[6]; [18],22%
same,growth inhibition,[6]; at 50.0 µM,74.1% (active)
same,growth inhibition,[6]; at 100.0 µM,91% (active)
same,growth inhibition,[7]; at 1.2 µM,-18%
same,growth inhibition,[7]; at 3.7 µM,-7%
same,growth inhibition,[7]; at 11.0 µM,-16%
same,growth inhibition,[7]; at 33.0 µM,-18%
same,growth inhibition,[7]; at 100.0 µM,19%
same,growth inhibition,[8]; [17],-2%
same,growth inhibition,[8]; [18],8%
same,growth inhibition,[8]; at 50.0 µM,35.5%
same,growth inhibition,[9]; at 1.2 µM,-35%
same,growth inhibition,[9]; at 3.7 µM,-25%
same,growth inhibition,[9]; at 11.0 µM,-30%
same,growth inhibition,[9]; at 33.0 µM,-10%
same,growth inhibition,[9]; at 100.0 µM,96% (active)
same,growth inhibition,[10]; [17],23%
same,growth inhibition,[10]; [18],32%
same,growth inhibition,[10]; at 50.0 µM,10.3%
same,growth inhibition,[11]; at 1.2 µM,-30%
same,growth inhibition,[11]; at 3.7 µM,-20%
same,growth inhibition,[11]; [17],18%
same,growth inhibition,[11]; at 11.0 µM,-24%
same,growth inhibition,[11]; at 33.0 µM,-31%
same,growth inhibition,[11]; [18],38%
same,growth inhibition,[11]; at 50.0 µM,6.15%
same,growth inhibition,[11]; at 100.0 µM,91% (active)
same,growth inhibition,[12]; at 1.2 µM,-47%
same,growth inhibition,[12]; at 3.7 µM,-52%
same,growth inhibition,[12]; at 11.0 µM,-59%
same,growth inhibition,[12]; at 33.0 µM,-41%
same,growth inhibition,[12]; at 100.0 µM,20%
same,growth inhibition,[13]; at 1.2 µM,-31%
same,growth inhibition,[13]; at 3.7 µM,-26%
same,growth inhibition,[13]; at 11.0 µM,-9%
same,growth inhibition,[13]; at 33.0 µM,6%
same,growth inhibition,[13]; at 100.0 µM,91% (active)
same,growth inhibition,[14]; at 1.2 µM,-28%
same,growth inhibition,[14]; at 3.7 µM,-31%
same,growth inhibition,[14]; at 11.0 µM,-29%
same,growth inhibition,[14]; at 33.0 µM,-15%
same,growth inhibition,[14]; at 100.0 µM,65%
same,growth inhibition,[15]; [17],-7%
same,growth inhibition,[15]; [18],75% (active)
same,growth inhibition,[15]; at 50.0 µM,45.2%
same,growth inhibition,[16]; at 1.2 µM,-8%
same,growth inhibition,[16]; at 3.7 µM,-4%
same,growth inhibition,[16]; at 11.0 µM,-15%
same,growth inhibition,[16]; at 33.0 µM,-1%
same,growth inhibition,[16]; at 100.0 µM,70% (active)
CC1=CC(=C(c2ccc(N)c(C)c2)c2ccc(N)c(C)c2)C=CC1=N,growth inhibition,[1]; at 1.2 µM,24%
same,growth inhibition,[1]; at 3.7 µM,41%
same,growth inhibition,[1]; at 11.0 µM,47%
same,growth inhibition,[1]; at 33.0 µM,64%
same,growth inhibition,[1]; at 100.0 µM,97% (active)
same,growth inhibition,[2]; at 1.2 µM,8%
same,growth inhibition,[2]; at 3.7 µM,9%
same,growth inhibition,[2]; at 11.0 µM,7%
same,growth inhibition,[2]; at 33.0 µM,6%
same,growth inhibition,[2]; at 100.0 µM,90% (active)
same,growth inhibition,[3]; at 1.2 µM,8%
same,growth inhibition,[3]; at 3.7 µM,17%
same,growth inhibition,[3]; at 11.0 µM,23%
same,growth inhibition,[3]; at 33.0 µM,30%
same,growth inhibition,[3]; at 100.0 µM,83% (active)
same,growth inhibition,[4]; at 1.2 µM,-2%
same,growth inhibition,[4]; at 3.7 µM,7%
same,growth inhibition,[4]; at 11.0 µM,12%
same,growth inhibition,[4]; at 33.0 µM,39%
same,growth inhibition,[4]; at 100.0 µM,97% (active)
same,growth inhibition,[5]; at 1.2 µM,21%
same,growth inhibition,[5]; at 3.7 µM,10%
same,growth inhibition,[5]; [17],20%
same,growth inhibition,[5]; at 11.0 µM,18%
same,growth inhibition,[5]; at 33.0 µM,22%
same,growth inhibition,[5]; [18],87% (active)
same,growth inhibition,[5]; at 50.0 µM,85.2% (active)
same,growth inhibition,[5]; at 100.0 µM,96% (active)
same,growth inhibition,[6]; at 1.2 µM,1%
same,growth inhibition,[6]; at 3.7 µM,5%
same,growth inhibition,[6]; [17],18%
same,growth inhibition,[6]; at 11.0 µM,3%
same,growth inhibition,[6]; at 33.0 µM,37%
same,growth inhibition,[6]; [18],97% (active)
same,growth inhibition,[6]; at 50.0 µM,89.6% (active)
same,growth inhibition,[6]; at 100.0 µM,96% (active)
same,growth inhibition,[7]; at 1.2 µM,0%
same,growth inhibition,[7]; at 3.7 µM,2%
same,growth inhibition,[7]; at 11.0 µM,-2%
same,growth inhibition,[7]; at 33.0 µM,19%
same,growth inhibition,[7]; at 100.0 µM,97% (active)
same,growth inhibition,[8]; [17],30%
same,growth inhibition,[8]; [18],79% (active)
same,growth inhibition,[8]; at 50.0 µM,83.7% (active)
same,growth inhibition,[9]; at 1.2 µM,19%
same,growth inhibition,[9]; at 3.7 µM,36%
same,growth inhibition,[9]; at 11.0 µM,41%
same,growth inhibition,[9]; at 33.0 µM,50%
same,growth inhibition,[9]; at 100.0 µM,97% (active)
same,growth inhibition,[10]; [17],9%
same,growth inhibition,[10]; [18],75% (active)
same,growth inhibition,[10]; at 50.0 µM,74.5% (active)
same,growth inhibition,[11]; at 1.2 µM,12%
same,growth inhibition,[11]; at 3.7 µM,26%
same,growth inhibition,[11]; [17],18%
same,growth inhibition,[11]; at 11.0 µM,29%
same,growth inhibition,[11]; at 33.0 µM,54%
same,growth inhibition,[11]; [18],97% (active)
same,growth inhibition,[11]; at 50.0 µM,89.8% (active)
same,growth inhibition,[11]; at 100.0 µM,96% (active)
same,growth inhibition,[12]; at 1.2 µM,-33%
same,growth inhibition,[12]; at 3.7 µM,-20%
same,growth inhibition,[12]; at 11.0 µM,-31%
same,growth inhibition,[12]; at 33.0 µM,75% (active)
same,growth inhibition,[12]; at 100.0 µM,97% (active)
same,growth inhibition,[13]; at 1.2 µM,7%
same,growth inhibition,[13]; at 3.7 µM,10%
same,growth inhibition,[13]; at 11.0 µM,14%
same,growth inhibition,[13]; at 33.0 µM,55%
same,growth inhibition,[13]; at 100.0 µM,96% (active)
same,growth inhibition,[14]; at 1.2 µM,5%
same,growth inhibition,[14]; at 3.7 µM,19%
same,growth inhibition,[14]; at 11.0 µM,18%
same,growth inhibition,[14]; at 33.0 µM,51%
same,growth inhibition,[14]; at 100.0 µM,95% (active)
same,growth inhibition,[15]; [17],51%
same,growth inhibition,[15]; [18],94% (active)
same,growth inhibition,[15]; at 50.0 µM,84.8% (active)
same,growth inhibition,[16]; at 1.2 µM,2%
same,growth inhibition,[16]; at 3.7 µM,20%
same,growth inhibition,[16]; at 11.0 µM,20%
same,growth inhibition,[16]; at 33.0 µM,35%
same,growth inhibition,[16]; at 100.0 µM,96% (active)
